Screening data deposited in PubChem by University of Kansas High Throughput Screening Laboratory.
mHTT-CaM PPI inh: disrupts binding of mutant huntingtin to calmodulin; inhibition, % at 15 µM; P42858; AlphaScreen His-mHTT/GST-CaM binding, luminescence; 3.6% of 190,000 active;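 also: 0% = both proteins with DMSO and 100% = one protein alone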
Pf apPOL inh: Pf-apPOL DNA polymerase inhibition. Recombinant Pf-apPOL, molecular beacon fluorescence, 1.5 h. inhibition, % at 10 µM. 0.25% of 210,000 active. AID 1794808
An asterisk follows results filed as active; i = inactive; / = not tested or not shown; ! = not confirmed by another sample. The entries come from a sample that favours hits as a whole. Rule as the data show it: active = inhibition above about 50%; inactive = the rest.

SMILES	mHTT-CaM PPI inh	Pf apPOL inh
COc1ccc(C(=O)N2CCc3cn(C)c4cccc(c34)C2)cc1F	32.0	-3.3
COc1cc(/C=C/[N+](=O)[O-])cc(Cl)c1OCc1cccc(C(=O)O)c1	56.8*	-4.2
CCNC(=O)c1ccc2c3c(onc13)-c1ccccc1C2=O	51.0*	0.5
C=CCOc1c(Cl)cc(/C=N\n2nnnc2N)cc1OC	i	/
COc1ccc2c(c1)N1CCN(Cc3ccc(F)cc3)CC1C(C(=O)NC1CC1)C2 (stereo unspecified)	93.2*	-3.6
Cc1c(CNc2[nH]ncc2[N+](=O)[O-])cnn1C	-0.8	/
Cc1cc(Cl)ccc1OCC(O)CN1CCN(C)CC1 (stereo unspecified)	5.7	43.7
COc1cc(-c2noc(C)c2C#Cc2ccc(N)cc2)cc(OC)c1OC	13.2	-4.4
Cc1[nH]c2ccccc2c1C(Nc1ccccc1F)c1ccccn1 (stereo unspecified)	23.8	-13.3
O=S(=O)(c1ccc2ccccc2c1)N1CCSC1c1ccccc1 (stereo unspecified)	-24.3	/
Cc1ccc(N2CCC(NS(=O)(=O)c3cccc(F)c3)C2=O)cc1 (stereo unspecified)	-10.8	1.8
O=c1[nH]c(SCc2ccccc2Cl)nc2c1CN(Cc1ccccc1)CC2	0.7	-1.9
CC(C)(C)CC(C)(C)N=C1Nc2ccccc2N[C@]12C[C@H]1CCCC(=O)N3CC[C@@H](C2)[C@@H]13	49.1	-6.1
CCc1ccc(S(=O)(=O)Nc2ccc(Cl)cn2)cc1	-1.0	10.1
COc1cc(OC)c(/C=N/NC(N)=S)cc1Br	i	/
CC1=NN(c2ccc(S(N)(=O)=O)cc2)C(=O)/C1=C/c1ccc(O)cc1	27.0	1.1
COc1cccc(C(=O)N2CCN(c3ccc(Nc4ccccn4)nn3)CC2)c1OC	14.2	-8.7
COC(=O)c1cnc2nc(C)ccc2c1Nc1ccc(Cl)cc1F	37.8	-3.4
OCCN(CCO)CC(O)Cn1c2ccc(Cl)cc2c2cc(Cl)ccc21 (stereo unspecified)	100.2*	-0.1
COc1ccc(C=C2Oc3cc(C)cc(O)c3C2=O)c(OC)c1OC	74.6*	-5.3
CC(C)C1C(=O)N(Cc2cn(CCC3OCCO3)nn2)CCS(=O)(=O)N1Cc1ccc(-c2ccc(Cl)c(Cl)c2)cc1 (stereo unspecified)	98.0*	-11.1
NS(=O)(=O)c1ccc(NC(NC(=O)c2cccc([N+](=O)[O-])c2)C(Cl)(Cl)Cl)cc1 (stereo unspecified)	29.0	-4.4
COc1ccc(Cl)cc1N(CC(=O)N1CCN(Cc2ccccc2)CC1)S(C)(=O)=O	20.5	-0.7
Cc1cc(N2CCOCC2)n2c(nc3ccccc32)c1C#N	3.0	-5.5
COc1ccc(-c2c(C(=O)O)oc3cc(OC)cc(OC)c3c2=O)cc1	/	-1.8
SMILES	mHTT-CaM PPI inh	Pf apPOL inh
O=S(=O)(Cc1ccc(C(F)(F)F)cc1)c1c[nH]c2ccccc12	14.0	-0.1
CCOc1ccc(/C=C2/SC(=Nc3ccc(F)cc3)NC2=O)cc1	11.0	2.3
COCCNC(=O)C1CCN(c2ccc(N3CCOCC3)nn2)CC1	6.4	0.3
COc1cc(-c2cc(OC)c3c(C)oc(C)c3c(=O)c2)ccc1O	35.0	-3.1
Cc1ccc(C(=O)N2CCC(n3nc(-c4ccsc4)ccc3=O)CC2)cc1	100.1*	-0.5
O=C(NCCc1c[nH]c2ccccc12)c1cc2nc(-c3ccco3)cc(C(F)(F)Cl)n2n1	76.0*	-2.3
O=C(Nc1cccc(Cl)c1)c1ccc(F)c(S(=O)(=O)NCc2cccs2)c1	8.0	-6.5
COC(=O)c1ccc(CSc2nnc(C)c(=O)[nH]2)o1	0.4	0.6
Cc1scc2nc(C(=O)N3CCC(C)CC3)nc(N3CCCC3)c12	44.6	-11.1
Cc1cc(C)c2c(=O)c(C=C3SC(=S)N(c4cccc(Cl)c4)C3=O)coc2c1	/	-5.6
Cc1ccc(NC(=O)C2CCCN(C(=O)c3ccc(F)c(F)c3)C2)cc1C (stereo unspecified)	8.2	-5.6
Cc1ccc(C2C3=C(Nc4ncnn42)c2ccccc2OC3c2ccc(F)cc2)cc1 (stereo unspecified)	51.0*	-5.0
COc1ccc(C2Oc3c(OC)cccc3C3CC(c4cccs4)=NN32)cc1 (stereo unspecified)	50.0*	-15.3
O=CNC(c1ccccc1)c1cccc([N+](=O)[O-])c1 (stereo unspecified)	0.3	0.0
CCC(=O)N(C)CC(=O)N1N=C(c2ccccc2Cl)CC1c1ccccc1Cl (stereo unspecified)	59.7*	0.3
CCC(=O)N1CCCC(COc2ccc(C(=O)N3CCCCC3)cc2)C1 (stereo unspecified)	1.9	-5.3
Cc1[nH]nc(-c2ccccc2)c1Br	-8.7	1.9
CN(C)c1ccc(C2C3=C(CCCC3=O)Nc3nc(SCc4ccccc4F)[nH]c(=O)c32)cc1 (stereo unspecified)	52.0*	-5.4
CCCCNc1ncnc2c1c(-c1ccccc1)cn2-c1ccccc1	38.0	-0.3
COc1ccc2c(c1)c(CN1CCC(C(=O)NCCC(C)N3CCCC3)CC1)cn2C (stereo unspecified)	24.5	-3.6
Cc1cccc(CNc2ccc3cn[nH]c3c2)c1	60.4*	-4.4
Cc1ccc(-c2csc(=Nc3ccccc3)n2CCCN(C)C)cc1	73.0*	3.6
Cc1cccc(NC(=O)N2CCn3cccc3C2C(C)C)c1 (stereo unspecified)	4.0	-9.5
Cn1nc(-c2nc(-c3ccccc3F)no2)c2c1CCN(C(=O)c1ccc(F)cc1)C2	-1.0	-0.3
c1ccc(-c2n[nH]c(C3CCN(C4CCNC4)CC3)n2)cc1 (stereo unspecified)	-2.4	-3.9
SMILES	mHTT-CaM PPI inh	Pf apPOL inh
COc1ccc(Cl)cc1N(CC(=O)N(Cc1ccccc1)Cc1ccccc1)S(C)(=O)=O	64.9*	-5.8
COc1ccccc1CC(=O)N1CCC(Nc2cccnc2)C1 (stereo unspecified)	2.2	0.1
Cc1ccc(NC(=O)C2CCCN(c3nnc4cccc(C)n34)C2)cc1F (stereo unspecified)	52.7*	-3.2
CC(C)C1C(=O)N(Cc2cn(CCC3OCCCO3)nn2)CCS(=O)(=O)N1Cc1ccc(-c2ccc(F)cc2)cc1 (stereo unspecified)	69.7*	-0.8
CN(C)c1ccc(-c2nc(-c3ccc(=O)n(C)c3)no2)cc1	9.4	5.1
Fc1ccccc1-c1nc(-c2cccc(-c3ccn[nH]3)c2)no1	9.2	1.6
O=C(CSc1nnc(-c2ccco2)n1-c1ccccc1)Nc1ccccc1	13.6	4.4
COc1ccccc1[C@@H]1C(c2cccc(C)c2)=NN(c2ccc(Br)cc2)[C@H]1C(=O)N1CCOC1=O	-15.5	-8.8
COc1ccc(-c2cc(-c3cc(C)ccc3O)[nH]n2)cc1	70.2*	-17.6
COc1cccc(CNC(=O)N2CC(C(=O)N3CCCCC3)C3(CCOCC3)C2)c1 (stereo unspecified)	-4.2	4.4
O=[N+]([O-])c1cc2c(cc1C=Nc1ccccc1)OCO2	78.0*	-0.9
Cc1ccc2c(CN3CCC(C)CC3)cc(=O)oc2c1	-16.6	-8.2
CNC(=O)c1ccc(Nc2nnc(-c3ccc(O)cc3)c3ccccc23)cc1	15.5	2.7
Cc1cccc(N2CCN(C(=O)c3noc4c3CCCC4)CC2)c1C	-24.1	-2.6
O=C(CCc1csc(NC(=O)c2ccco2)n1)NCc1nc2ccccc2[nH]1	-3.0	-2.7
COc1ccc(C=C2Oc3cc(C)c(CN4CCN(C)CC4)c(O)c3C2=O)cc1	79.4*	13.0
N#CC1C(N)=NC(SCC(=O)Nc2nccs2)=C(C(N)=O)C12CCCCC2 (stereo unspecified)	7.0	-0.5
CC(=O)NC(c1cccc([N+](=O)[O-])c1)c1ccc2cccnc2c1O (stereo unspecified)	100.0*	0.8
COc1ccccc1C(=O)N1CCC(CCOc2cccc(F)c2)CC1	18.0	-1.3
CC1CC=C2C(C#N)=C(N)C(C#N)(C#N)C(c3cccc(Cl)c3)C2C1 (stereo unspecified)	70.0*	0.5
CC[C@@H]1C(c2cccc(C)c2)=NN(c2ccc(Br)cc2)[C@H]1C(=O)N1CCOC1=O	65.8*	2.2
